Data: ChEMBL document CHEMBL2218924, “A broad activity screen in support of a chemogenomic map for kinase signalling research and drug discovery” (Biochem J, 2013)

Experiments:
[1] = target: Tyrosine-protein kinase Fer (Homo sapiens) (UniProt P16591); conditions: at 10 µM
[2] = target: Tyrosine-protein kinase Fes/Fps (Homo sapiens) (UniProt P07332); conditions: at 1 µM
[3] = target: Tyrosine-protein kinase Fes/Fps (Homo sapiens) (UniProt P07332); conditions: at 10 µM
[4] = target: Tyrosine-protein kinase Fgr (Homo sapiens) (UniProt P09769); conditions: at 1 µM
Chain of Tyrosine-protein kinase Fgr (Homo sapiens) (P09769 2-529 limits assumed): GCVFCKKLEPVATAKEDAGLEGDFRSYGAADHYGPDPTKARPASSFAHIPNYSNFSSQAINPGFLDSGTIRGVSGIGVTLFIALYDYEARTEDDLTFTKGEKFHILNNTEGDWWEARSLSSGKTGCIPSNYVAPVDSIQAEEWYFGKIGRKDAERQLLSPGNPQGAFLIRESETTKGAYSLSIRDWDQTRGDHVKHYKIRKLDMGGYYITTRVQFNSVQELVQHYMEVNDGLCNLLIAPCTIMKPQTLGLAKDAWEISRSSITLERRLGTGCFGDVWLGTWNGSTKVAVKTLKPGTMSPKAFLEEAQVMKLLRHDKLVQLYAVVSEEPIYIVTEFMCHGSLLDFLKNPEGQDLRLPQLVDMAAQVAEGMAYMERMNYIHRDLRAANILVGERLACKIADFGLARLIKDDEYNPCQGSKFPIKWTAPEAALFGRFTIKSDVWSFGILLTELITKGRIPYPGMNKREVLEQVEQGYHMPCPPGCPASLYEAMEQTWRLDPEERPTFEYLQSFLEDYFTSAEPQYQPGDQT

[5] = target: Tyrosine-protein kinase Fgr (Homo sapiens) (UniProt P09769); conditions: at 10 µM
[6] = target: Vascular endothelial growth factor receptor 1 (Homo sapiens) (UniProt P17948); conditions: at 1 µM
Chain of Vascular endothelial growth factor receptor 1 (Homo sapiens) (P17948 whole entry): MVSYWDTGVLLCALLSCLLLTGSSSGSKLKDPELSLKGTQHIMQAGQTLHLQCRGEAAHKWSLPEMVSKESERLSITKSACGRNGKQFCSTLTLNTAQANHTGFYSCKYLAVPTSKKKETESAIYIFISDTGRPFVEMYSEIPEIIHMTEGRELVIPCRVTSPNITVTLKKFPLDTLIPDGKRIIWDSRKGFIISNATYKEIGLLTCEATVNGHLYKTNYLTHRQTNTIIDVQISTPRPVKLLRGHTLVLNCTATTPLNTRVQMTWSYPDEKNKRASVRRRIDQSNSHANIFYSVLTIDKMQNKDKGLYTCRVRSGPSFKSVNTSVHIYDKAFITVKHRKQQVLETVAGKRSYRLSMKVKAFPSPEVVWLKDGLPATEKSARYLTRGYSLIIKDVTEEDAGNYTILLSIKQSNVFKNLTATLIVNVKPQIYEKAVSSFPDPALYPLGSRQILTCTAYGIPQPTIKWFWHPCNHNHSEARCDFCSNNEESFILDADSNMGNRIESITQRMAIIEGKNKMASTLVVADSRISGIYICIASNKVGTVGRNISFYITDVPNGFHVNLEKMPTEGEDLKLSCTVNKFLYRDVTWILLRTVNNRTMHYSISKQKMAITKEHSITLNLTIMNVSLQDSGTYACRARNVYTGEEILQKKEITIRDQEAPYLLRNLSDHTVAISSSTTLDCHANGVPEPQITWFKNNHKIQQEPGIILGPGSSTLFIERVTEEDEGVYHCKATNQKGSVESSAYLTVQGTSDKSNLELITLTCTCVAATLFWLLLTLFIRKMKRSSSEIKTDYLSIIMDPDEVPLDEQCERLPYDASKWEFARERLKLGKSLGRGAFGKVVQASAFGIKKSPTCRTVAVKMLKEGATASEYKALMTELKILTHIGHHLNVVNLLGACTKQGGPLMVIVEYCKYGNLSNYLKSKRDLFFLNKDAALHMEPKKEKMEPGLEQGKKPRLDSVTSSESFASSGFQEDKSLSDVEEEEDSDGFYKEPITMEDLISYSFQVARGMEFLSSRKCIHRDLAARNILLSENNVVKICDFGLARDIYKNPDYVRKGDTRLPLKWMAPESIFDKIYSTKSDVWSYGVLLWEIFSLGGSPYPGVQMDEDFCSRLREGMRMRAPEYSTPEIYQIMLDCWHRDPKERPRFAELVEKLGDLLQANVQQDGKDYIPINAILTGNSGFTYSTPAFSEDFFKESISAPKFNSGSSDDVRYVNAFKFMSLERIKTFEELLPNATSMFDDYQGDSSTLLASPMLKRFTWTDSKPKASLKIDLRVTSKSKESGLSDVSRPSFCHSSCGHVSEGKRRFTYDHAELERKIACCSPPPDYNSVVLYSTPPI

[7] = target: Vascular endothelial growth factor receptor 1 (Homo sapiens) (UniProt P17948); conditions: at 10 µM
[8] = target: Receptor-type tyrosine-protein kinase FLT3 (Homo sapiens) (UniProt P36888); conditions: at 1 µM
[9] = target: Receptor-type tyrosine-protein kinase FLT3 (Homo sapiens) (UniProt P36888); conditions: at 10 µM
[10] = target: Vascular endothelial growth factor receptor 3 (Homo sapiens) (UniProt P35916); conditions: at 1 µM
Chain of Vascular endothelial growth factor receptor 3 (Homo sapiens) (P35916 whole entry): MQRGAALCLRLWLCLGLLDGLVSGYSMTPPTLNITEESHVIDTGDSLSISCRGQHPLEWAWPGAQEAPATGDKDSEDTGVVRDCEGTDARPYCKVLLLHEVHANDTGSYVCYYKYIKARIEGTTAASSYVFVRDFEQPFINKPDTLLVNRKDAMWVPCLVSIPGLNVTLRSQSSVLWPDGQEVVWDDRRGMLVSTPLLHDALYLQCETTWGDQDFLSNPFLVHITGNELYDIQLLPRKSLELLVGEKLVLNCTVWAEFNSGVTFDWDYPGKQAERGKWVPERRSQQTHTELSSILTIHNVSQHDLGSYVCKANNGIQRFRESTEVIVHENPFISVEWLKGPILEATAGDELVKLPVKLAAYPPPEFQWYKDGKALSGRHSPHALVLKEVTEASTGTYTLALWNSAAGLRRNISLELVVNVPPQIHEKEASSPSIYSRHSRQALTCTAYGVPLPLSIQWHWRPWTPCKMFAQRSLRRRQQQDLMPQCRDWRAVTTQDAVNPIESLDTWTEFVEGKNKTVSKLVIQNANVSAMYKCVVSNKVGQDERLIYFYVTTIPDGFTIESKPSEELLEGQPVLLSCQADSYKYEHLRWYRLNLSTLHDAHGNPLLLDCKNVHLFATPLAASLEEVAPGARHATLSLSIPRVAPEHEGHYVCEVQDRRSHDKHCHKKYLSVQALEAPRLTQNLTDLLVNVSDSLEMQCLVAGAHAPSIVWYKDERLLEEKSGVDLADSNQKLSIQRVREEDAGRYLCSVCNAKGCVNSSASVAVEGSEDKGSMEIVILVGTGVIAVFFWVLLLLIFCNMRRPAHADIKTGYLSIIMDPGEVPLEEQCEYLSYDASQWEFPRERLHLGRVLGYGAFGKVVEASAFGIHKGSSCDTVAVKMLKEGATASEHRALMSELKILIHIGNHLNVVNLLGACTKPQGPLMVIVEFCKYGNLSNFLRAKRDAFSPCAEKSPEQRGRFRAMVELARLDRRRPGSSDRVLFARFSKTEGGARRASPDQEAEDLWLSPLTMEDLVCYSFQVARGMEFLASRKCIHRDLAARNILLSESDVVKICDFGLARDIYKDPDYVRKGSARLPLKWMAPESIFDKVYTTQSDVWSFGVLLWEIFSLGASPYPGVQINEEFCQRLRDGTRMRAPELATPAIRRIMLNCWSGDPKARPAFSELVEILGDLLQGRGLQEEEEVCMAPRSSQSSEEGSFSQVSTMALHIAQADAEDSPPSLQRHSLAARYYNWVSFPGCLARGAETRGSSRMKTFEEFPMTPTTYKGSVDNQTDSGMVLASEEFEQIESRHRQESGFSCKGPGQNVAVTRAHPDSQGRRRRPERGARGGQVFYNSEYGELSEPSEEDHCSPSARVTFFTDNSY

[11] = target: Vascular endothelial growth factor receptor 3 (Homo sapiens) (UniProt P35916); conditions: at 10 µM
[12] = target: Macrophage colony-stimulating factor 1 receptor (Homo sapiens) (UniProt P07333); conditions: at 1 µM
[13] = target: Macrophage colony-stimulating factor 1 receptor (Homo sapiens) (UniProt P07333); conditions: at 10 µM
[14] = target: Tyrosine-protein kinase Fyn (Homo sapiens) (UniProt P06241); conditions: at 1 µM
Chain of Tyrosine-protein kinase Fyn (Homo sapiens) (P06241 2-537 limits assumed): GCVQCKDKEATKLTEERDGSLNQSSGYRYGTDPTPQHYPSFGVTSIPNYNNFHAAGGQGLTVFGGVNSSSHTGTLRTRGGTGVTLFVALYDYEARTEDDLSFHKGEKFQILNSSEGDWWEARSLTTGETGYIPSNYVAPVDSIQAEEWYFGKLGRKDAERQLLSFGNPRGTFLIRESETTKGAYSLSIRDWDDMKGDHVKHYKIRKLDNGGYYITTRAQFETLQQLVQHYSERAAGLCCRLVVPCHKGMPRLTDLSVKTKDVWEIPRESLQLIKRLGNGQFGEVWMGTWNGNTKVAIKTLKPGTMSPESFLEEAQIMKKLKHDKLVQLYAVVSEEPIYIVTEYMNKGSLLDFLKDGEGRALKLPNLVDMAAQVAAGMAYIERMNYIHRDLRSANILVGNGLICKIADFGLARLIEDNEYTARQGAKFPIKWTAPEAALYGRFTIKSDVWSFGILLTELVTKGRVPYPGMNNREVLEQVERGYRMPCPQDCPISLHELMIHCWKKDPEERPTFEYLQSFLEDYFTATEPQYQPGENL

[15] = target: Tyrosine-protein kinase Fyn (Homo sapiens) (UniProt P06241); conditions: at 10 µM
[16] = target: T1, Mitogen-activated protein kinase kinase kinase kinase 2 (Homo sapiens) (UniProt Q12851); conditions: at 1 µM
T1 sequence (whole entry): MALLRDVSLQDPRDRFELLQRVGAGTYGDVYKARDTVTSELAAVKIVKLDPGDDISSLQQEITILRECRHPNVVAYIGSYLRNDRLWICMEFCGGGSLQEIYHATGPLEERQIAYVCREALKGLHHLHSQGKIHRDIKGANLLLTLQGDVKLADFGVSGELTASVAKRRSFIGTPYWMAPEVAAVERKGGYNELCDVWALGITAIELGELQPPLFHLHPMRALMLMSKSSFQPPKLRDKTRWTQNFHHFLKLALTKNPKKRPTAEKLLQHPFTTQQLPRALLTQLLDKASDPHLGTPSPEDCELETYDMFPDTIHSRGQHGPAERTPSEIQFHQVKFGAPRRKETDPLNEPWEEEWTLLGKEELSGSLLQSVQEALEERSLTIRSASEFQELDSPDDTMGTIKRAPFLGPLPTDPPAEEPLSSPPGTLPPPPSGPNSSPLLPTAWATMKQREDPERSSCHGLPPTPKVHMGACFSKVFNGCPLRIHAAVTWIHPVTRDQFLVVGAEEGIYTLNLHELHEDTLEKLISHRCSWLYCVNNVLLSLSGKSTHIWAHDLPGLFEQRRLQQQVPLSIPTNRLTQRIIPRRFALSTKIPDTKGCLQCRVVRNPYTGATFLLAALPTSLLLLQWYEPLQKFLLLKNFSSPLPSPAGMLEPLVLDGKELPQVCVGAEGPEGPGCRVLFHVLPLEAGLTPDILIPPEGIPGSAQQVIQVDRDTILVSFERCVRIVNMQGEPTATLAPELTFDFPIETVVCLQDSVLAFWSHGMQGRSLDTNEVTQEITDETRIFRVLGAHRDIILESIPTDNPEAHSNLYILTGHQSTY

[17] = target: T1, Mitogen-activated protein kinase kinase kinase kinase 2 (Homo sapiens); conditions: at 10 µM
[18] = target: G protein-coupled receptor kinase 5 (Homo sapiens) (UniProt P34947); conditions: at 10 µM
Chain of G protein-coupled receptor kinase 5 (Homo sapiens) (P34947 whole entry, looked up): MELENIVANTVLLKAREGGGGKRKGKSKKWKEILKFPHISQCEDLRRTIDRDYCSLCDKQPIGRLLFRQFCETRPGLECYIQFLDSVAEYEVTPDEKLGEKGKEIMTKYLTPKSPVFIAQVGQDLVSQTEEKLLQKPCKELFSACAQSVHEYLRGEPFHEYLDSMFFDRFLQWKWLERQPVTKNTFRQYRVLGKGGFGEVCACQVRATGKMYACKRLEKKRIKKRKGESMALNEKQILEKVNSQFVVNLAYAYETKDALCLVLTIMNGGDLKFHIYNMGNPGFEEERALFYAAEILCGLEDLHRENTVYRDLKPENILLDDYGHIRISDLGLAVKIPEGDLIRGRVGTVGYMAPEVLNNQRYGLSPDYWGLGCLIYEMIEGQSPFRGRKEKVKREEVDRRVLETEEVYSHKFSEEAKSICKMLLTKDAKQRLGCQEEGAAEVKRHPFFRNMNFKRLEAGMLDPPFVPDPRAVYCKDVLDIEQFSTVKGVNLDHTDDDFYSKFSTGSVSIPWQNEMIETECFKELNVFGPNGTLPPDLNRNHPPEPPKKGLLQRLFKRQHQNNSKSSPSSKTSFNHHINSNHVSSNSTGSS

[19] = target: G protein-coupled receptor kinase 6 (Homo sapiens) (UniProt P43250); conditions: at 10 µM
Chain of G protein-coupled receptor kinase 6 (Homo sapiens) (P43250 whole entry, looked up): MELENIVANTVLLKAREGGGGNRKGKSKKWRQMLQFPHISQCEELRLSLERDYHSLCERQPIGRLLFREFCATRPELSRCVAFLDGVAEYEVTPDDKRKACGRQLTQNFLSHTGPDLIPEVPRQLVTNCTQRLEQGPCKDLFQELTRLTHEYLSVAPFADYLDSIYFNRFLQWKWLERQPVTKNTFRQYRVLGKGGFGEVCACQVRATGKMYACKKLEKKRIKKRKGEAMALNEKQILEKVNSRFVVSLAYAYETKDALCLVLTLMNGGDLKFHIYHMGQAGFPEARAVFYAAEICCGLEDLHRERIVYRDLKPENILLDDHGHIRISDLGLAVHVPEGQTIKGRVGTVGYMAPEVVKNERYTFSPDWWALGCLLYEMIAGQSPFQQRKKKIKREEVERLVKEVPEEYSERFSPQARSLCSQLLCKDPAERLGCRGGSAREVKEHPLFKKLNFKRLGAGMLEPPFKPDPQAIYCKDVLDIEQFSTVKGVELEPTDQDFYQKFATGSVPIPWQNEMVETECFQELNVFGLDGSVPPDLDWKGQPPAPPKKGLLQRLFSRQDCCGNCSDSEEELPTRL

[20] = target: T2, Rhodopsin kinase GRK7 (Homo sapiens) (UniProt Q8WTQ7); conditions: at 1 µM
T2 sequence (whole entry): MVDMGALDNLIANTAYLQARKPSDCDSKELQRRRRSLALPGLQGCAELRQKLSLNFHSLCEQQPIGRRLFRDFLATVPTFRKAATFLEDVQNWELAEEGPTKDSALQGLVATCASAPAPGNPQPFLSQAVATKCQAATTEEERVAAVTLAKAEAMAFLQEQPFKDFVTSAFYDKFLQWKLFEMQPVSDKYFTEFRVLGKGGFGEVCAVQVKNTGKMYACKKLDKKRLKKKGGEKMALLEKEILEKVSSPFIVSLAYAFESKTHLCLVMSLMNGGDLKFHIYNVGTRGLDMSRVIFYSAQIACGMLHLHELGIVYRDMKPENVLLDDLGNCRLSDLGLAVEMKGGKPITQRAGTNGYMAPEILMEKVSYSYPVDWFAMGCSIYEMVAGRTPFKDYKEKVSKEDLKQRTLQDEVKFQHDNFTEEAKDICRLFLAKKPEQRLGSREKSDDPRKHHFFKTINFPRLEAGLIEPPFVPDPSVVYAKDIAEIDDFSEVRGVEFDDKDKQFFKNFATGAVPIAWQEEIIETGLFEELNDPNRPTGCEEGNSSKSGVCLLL

Structure (SMILES)	residual activity [1] [%]	residual activity [2] [%]	residual activity [3] [%]	residual activity [4] [%]	residual activity [5] [%]	residual activity [6] [%]	residual activity [7] [%]	residual activity [8] [%]	residual activity [9] [%]	residual activity [10] [%]	residual activity [11] [%]	residual activity [12] [%]	residual activity [13] [%]	residual activity [14] [%]	residual activity [15] [%]	residual activity [16] [%]	residual activity [17] [%]	residual activity [18] [%]	residual activity [19] [%]	residual activity [20] [%]
NC(=O)c1ccc2[nH]c(-c3ccc(Oc4ccc(Cl)cc4)cc3)nc2c1	89	97	87	99	90	82	39	65	27	69	22	84	59	78	86	44	10	88	80	89
COc1ccc(S(=O)(=O)N(CCO)c2ccccc2CN(C)C/C=C/c2ccc(Cl)cc2)cc1	91	96	89	95	80	100	92	104	62	90	93	78	64	73	37	85	81	87	86	99
CC(C)n1cnc2c(NCc3ccccc3)nc(NCCCO)nc21	103	94	51	103	103	94	87	89	78	87	68	101	77	93	1	87	75	93	87	94
CCC(=O)Nc1ccc2ncnc(Nc3cccc(Br)c3)c2c1	91	115	78	102	76	86	83	120	107	85	65	94	61	85	67	77	69	93	83	96
O=C1NC(=O)c2c1c1c3ccccc3[nH]c1c1[nH]c3cc(Br)ccc3c21	86	100	96	100	91	30	17	41	27	4	3	78	68	85	62	88	74	89	89	96
O=c1cc(-c2cccc3c2Sc2ccccc2S3)oc(N2CCOCC2)c1	83	94	96	99	93	95	85	85	83	97	69	101	74	91	94	101	101	99	101	96
